Compound activity (PubChem BioAssay)
Rows were chosen to be rich in hits. Some 2.6% of all compounds tested hit in one or more screens of this group.
Cruzain Triton = blocks cruzain activity in presence of Triton detergent. AID 1478. purified cruzain, Z-FR-AMC fluorescence, 0.01% Triton. Potency, µM, hits mostly inhibitors. actives 0.43% (n = 200,000); further: nearly all actives have a fitted effect of over 40% in size
Target sequence (P25779 123-467 limits assumed): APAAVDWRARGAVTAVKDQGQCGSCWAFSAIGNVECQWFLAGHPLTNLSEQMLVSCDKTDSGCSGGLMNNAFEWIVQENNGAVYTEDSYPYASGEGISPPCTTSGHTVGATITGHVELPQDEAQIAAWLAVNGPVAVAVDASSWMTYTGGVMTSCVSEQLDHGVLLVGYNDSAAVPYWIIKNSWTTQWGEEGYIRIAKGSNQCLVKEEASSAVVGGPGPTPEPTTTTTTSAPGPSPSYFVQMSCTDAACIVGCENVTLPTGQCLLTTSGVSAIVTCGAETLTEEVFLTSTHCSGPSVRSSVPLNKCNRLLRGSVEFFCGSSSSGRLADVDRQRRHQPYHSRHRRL
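Cruzain (1.5 nM) preincubated 15 min at RT with compound in 100 mM sodium acetate pH 5.5, 5 mM DTT, 0.01% Triton X-100. Reaction started with 2 uM Z-FR-AMC; AMC fluorescence (ex 360/em 450 nm) change over 60 s gave rate.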
Cruzain noTriton = cruzain (T. cruzi) inhibition without detergent. P25779. purified cruzain, Z-FR-AMC fluorescence, no detergent. Potency, µM, hits mostly inhibitors. actives 2.3% (n = 200,000); further: nearly all actives have a fitted effect of over 40% in size
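Detergent-free condition (0.00005% Triton X-100) in acetate buffer pH 5.5 with DTT. 1.5 nM enzyme and compound were pre-mixed 15 min, then 2 uM Z-FR-AMC substrate added; reaction progress from fluorescence change between first and third reads (60 s).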
Papain inh = counter-screen for cruzain inhibitors: papain inhibition. shares compounds with Cruzain Triton. purified papain, Z-FR-AMC fluorescence cleavage. actives 41% (n = 410). Potency, µM, hits mostly inhibitors; further: nearly all actives have a fitted effect of over 35% in size
Target sequence (P00784 whole entry, looked up): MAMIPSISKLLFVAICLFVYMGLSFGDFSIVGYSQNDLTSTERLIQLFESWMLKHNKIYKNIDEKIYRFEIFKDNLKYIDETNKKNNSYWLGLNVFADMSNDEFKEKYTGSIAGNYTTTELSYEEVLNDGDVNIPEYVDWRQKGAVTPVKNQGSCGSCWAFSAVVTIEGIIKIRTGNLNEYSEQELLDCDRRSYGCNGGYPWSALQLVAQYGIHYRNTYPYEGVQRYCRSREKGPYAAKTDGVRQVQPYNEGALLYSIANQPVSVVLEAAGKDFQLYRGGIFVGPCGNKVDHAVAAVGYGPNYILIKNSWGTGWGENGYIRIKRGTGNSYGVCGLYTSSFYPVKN
Each line names hits and unclear results; the compound was inactive in the other large screens (follow-up assays come after a bar, where shown). The call rests on the fitted dose curve; in most records, active means well fitted curve in the direction sought with a large enough effect; inconclusive means small, poorly fitted or top-dose-only effect, or another doubt; inactive means no such curve, though single readings can be large; an effect the other way counts as inactive or inconclusive.

c1ccc(CNc2nc(-c3ccc4c(c3)OCO4)nc3ccccc23)cc1	none
COc1ccc(/C=N/N2CCN(C3c4ccccc4-c4ccccc43)CC2)cc1O	none
CN(C)c1nc(C#N)nc(N(C)C)n1	none (no result: Cruzain Triton, Cruzain noTriton) | Papain inh 11.2µM
O=C(Nc1cccc(F)c1)N1CC[C@@]2(CCCN(C(=O)c3csnn3)C2)C1	none
Cc1cc(NC(=O)CNC(=O)C2CCCCC2)no1	none
Cc1cc(C)cc(O)c1	none
CC1Oc2ccccc2N(CC(=O)NCCc2ccccc2)C1=O (stereo unspecified)	none
Cc1cccc(S(=O)(=O)c2c(N)n(/N=C/c3ccco3)c3nc4ccccc4nc23)c1	none
COc1ccc(OC)c(CNc2ncc(-c3ccc(Cl)cc3)n2C)c1	none
CCCN(CCC)c1nc(N)c(C#N)c(CC#N)c1C#N	none
O=C(N/N=C/c1ccc([N+](=O)[O-])o1)c1cc(-c2cccc(Br)c2)nc2ccccc12	Cruzain noTriton inconclusive
CCN(CC)S(=O)(=O)c1ccc2c(c1)nc(CN(C)C(=O)Nc1ccc(F)cc1)n2C	none
O=C(NCCc1ccc(Cl)cc1)c1ccc(CS(=O)Cc2cccc(Cl)c2)o1 (stereo unspecified)	Cruzain noTriton inconclusive
CCCC1=C/C(=C/c2ccc(-c3ccccc3OC)o2)C(=O)O1	Cruzain noTriton inconclusive
O=C(NCCc1nc2ccccc2[nH]1)Nc1ccccc1	none
COC(=O)[C@@H]1C[C@H]1[C@@H](NC(=O)c1cc(C)nn1C)c1ccccc1	none
O=S1(=O)c2ccccc2N=NN1Cc1ccc(Cl)c(Cl)c1	Cruzain Triton 22.4µM, Cruzain noTriton inconclusive | Papain inh inactive
O=C(COC(=O)CCC1CCCC1)Nc1ccc(Cl)cn1	none
CC(C)=CCCC(C)C1CC[C@@]2(C)C3=C(CC[C@@]12C)C1(C)CCC(O)C(C)(C)C1CC3 (stereo partly specified)	Cruzain noTriton inconclusive
O=C(NCCc1nc2ccccc2n1CCOc1ccc(Cl)cc1)C1CCCCC1	Cruzain Triton 1.3µM | Papain inh 8.9µM
C(=N\Nc1nc2ccccc2s1)/c1ccc2c(c1)OCO2	none
CCC(=O)[C@@H](c1ccccc1)c1ccccn1	none
O=C(c1nc2ccc([N+](=O)[O-])cc2[nH]c1=O)[C@@H](O)c1ccc2c(c1)OCO2	none
COc1cc(OC)c(-c2nn3c(-c4n[nH]c5c4CCC5)nnc3s2)cc1OC	none (no result: Cruzain Triton, Cruzain noTriton) | Papain inh inactive
O=C(NCC1CC1)c1ccc2nc(-c3ccoc3)c(-c3ccoc3)nc2c1	none (no result: Cruzain Triton, Cruzain noTriton) | Papain inh inactive
CCC(C)NC(=O)c1ccc2nc(-c3cccs3)c(-c3cccs3)nc2c1 (stereo unspecified)	none (no result: Cruzain Triton, Cruzain noTriton) | Papain inh inactive
CCOC(=O)CNC(=O)c1ccccc1	none
O=C(CCN1C(=O)c2ccccc2Sc2ncccc21)Nc1ccc(F)cc1F	none
Cc1ccc(NC(=O)c2cc3c(=O)n(Cc4ccco4)ccc3nc2C)cc1C	Cruzain noTriton inconclusive
O=C(Nc1cccc(Cl)c1N1CCCCC1)c1ccc2c(c1)OCCO2	none
COc1cc(/C=C2\SC(=S)N(Nc3ncc(C(F)(F)F)cc3Cl)C2=O)ccc1O	Cruzain noTriton inconclusive
CCOC(=O)c1c(NC(=S)NC)sc2c1CC(C)(C)SC2	none
CC(=NCc1cccnc1)c1c(O)n(Cc2ccccc2)c(=O)[nH]c1=O	none
CC(C)CCNC(=O)Cn1c(SCc2cccc(F)c2)nc2ccncc21	none (no result: Cruzain Triton, Cruzain noTriton) | Papain inh inactive
CNS(=O)(=O)c1ccccc1C(=N)c1ccccc1	none
CCOC(=O)c1sc(N/N=C/c2cccc(C)c2)nc1C	Cruzain Triton 1.41µM, Cruzain noTriton inconclusive | Papain inh 1.26µM
CC(C)[C@@H](Br)C(=O)NCC(=O)O	none
C=CCn1c(SCC(=O)Nc2cc3oc4ccccc4c3cc2OC)nnc1-c1cnccn1	Cruzain noTriton inconclusive | Papain inh inactive
CC(C)N(CCC(=O)c1ccc2ccccc2c1)Cc1ccccc1	Cruzain Triton 7.94µM, Cruzain noTriton 7.94µM | Papain inh inactive
CC(C)=C1C(=O)C(c2ccccc2)=C2CN3C(=O)N(CCc4ccccc4)C(=O)[C@]3(C)[C@H]21	none
CSCCC(N)C(=O)O (stereo unspecified)	none
CC(=O)c1ccsc1B(O)O	none
c1ccc(CNc2ccnc(-c3cccnc3)n2)cc1	none
COc1ccc(/C=N/NC(=O)c2ccc(Br)cc2)cc1Cn1cc(Cl)cn1	Cruzain noTriton inconclusive | Papain inh inactive
O=C(CSc1ccccc1)N1CCc2c([nH]c3ccccc23)C1c1ccc(F)cc1 (stereo unspecified)	Cruzain noTriton inconclusive
COc1ccc(-c2csc(Nc3cccnc3)n2)cc1	Cruzain noTriton inconclusive
CC(=O)c1cccc(NC(=O)c2c(N3CCCC3=O)c3cc(F)ccc3n2C)c1	none
Cc1ccc(NC(=O)CSc2nc(-c3ccccc3Cl)nc3cc(=O)[nH]n23)c(C)c1	none
COc1ccc(CCNc2oc(/C=C/c3cc(OC)c(OC)c(OC)c3)nc2C#N)cc1OC	none
CC(C)(C)c1ccc(C(=O)NC(Cc2c[nH]c3ccccc23)C(=O)OCC(=O)c2ccccc2)cc1 (stereo unspecified)	Cruzain noTriton inconclusive
Cc1ccccc1-c1nc2c(=O)n(C)c(=O)nc-2n(C)n1	none (no result: Cruzain Triton, Cruzain noTriton) | Papain inh inactive
COC(=O)[C@H](Cc1ccccc1)NC(=O)O[C@@H]1Cc2cc(OC)ccc2O[C@H]1c1cccc(OC)c1	none
O=C(CNC(=O)c1ccccc1)N[C@H](C(=O)Nc1cc(C(F)(F)F)ccc1Cl)c1ccccc1	none (no result: Cruzain Triton, Cruzain noTriton) | Papain inh inactive
COc1ccc(CNc2nc(-c3cccc(C#N)c3)nc3ccccc23)c(OC)c1	Cruzain noTriton inconclusive
CCOc1ccc(C2C(C(=O)Nc3ccc(C)cc3C)=C(C)Nc3c(C(=O)Nc4ccc(C)cc4)cnn32)cc1OC (stereo unspecified)	Cruzain noTriton inconclusive
CCCCCc1ccc(-c2ccc(C(=O)Oc3ccc(C(=O)OC)cc3)cc2)nc1	none
CN1CCCN([C@@H](c2ccccc2)c2ccc(Cl)cc2)CC1	none
C[C@H]1[C@H](C)CC[C@]2(C(=O)O)CC[C@]3(C)C(=CC[C@H]4[C@]3(C)C[C@@H](O)C3[C@](C)(CO)[C@H](O)[C@@H](O)C[C@]34C)[C@H]12 (stereo partly specified)	Cruzain noTriton inconclusive
COC(=O)c1c(SC)nc2ccccc2c1OCc1ccc(C)cc1C	none
COc1ccc(C(=O)C(C)OC(=O)CNC(=O)C2CCCCC2)cc1 (stereo unspecified)	none (no result: Cruzain Triton, Cruzain noTriton) | Papain inh 11.2µM
N#Cc1nc(NCC2CC2)nc(Nc2ccccc2)n1	none (no result: Cruzain Triton, Cruzain noTriton) | Papain inh 1.26µM
CC(C)(C)c1ccc(S(=O)(=O)c2cnc(SCC(=O)Nc3ccc(F)c(Cl)c3)[nH]c2=O)cc1	Cruzain Triton 20µM | Papain inh 2.8µM
CC(=O)NCCc1nc2ccccc2n1Cc1ccc(C)cc1	none
Cc1ccc(-c2nc3c(=O)n(C)c(=O)nc-3n(C)n2)cc1	none (no result: Cruzain Triton, Cruzain noTriton) | Papain inh inactive
Cc1ccc(C(=O)COC(=O)CNC(=O)C(c2ccccc2)c2ccccc2)cc1[N+](=O)[O-]	none
O=C(Nc1nnc(SCc2ccccc2)s1)c1cc2c(s1)CCCC2	Cruzain noTriton inconclusive
COc1ccc(OC)c(C(=O)COC(=O)CNC(=O)C2CCCCC2)c1	Cruzain Triton 4.47µM, Cruzain noTriton 5.01µM | Papain inh inactive
O=C(CNC(=O)C1CCCCC1)Nc1ccccc1	none
Cc1ccc(C)c(-c2csc(-c3c(N)c(C(=O)c4ccc5c(c4)OCO5)n4ccccc34)n2)c1	Cruzain noTriton 3.16µM | Papain inh inactive
Cc1cc2oc(=O)cc(-c3ccccc3)c2c(C)c1-c1ccc(C(F)(F)F)cc1	Cruzain noTriton inconclusive
Fc1ccc2nc(Nc3nc4cc5c(cc4s3)OCO5)sc2c1	Cruzain noTriton inconclusive
